ChEMBL document CHEMBL3988442, “University of Dundee, Small-Polar-MMV Screening Library” (2021)
About 13,000 (27%) of roughly 48,000 compounds showed an effect of 50% or more. The list shows a part of the results.

tested on: Wolbachia pipientis; assay: Anti-Wolbachia Cell-Based Screen; assay type: functional; set-up: scale not given: in the data most compounds retested in dose-response had high values; settings: 5 µM

| SMILES | Percent Effect [%] |
| --- | --- |
| Cl.O=C(CN1CCC[C@@H]1C(=O)O)NCCOc1cccc(C(F)(F)F)c1 | -3.641 |
| CN(C)S(=O)(=O)N1C[C@@H]2CC[C@H](C1)N(CCC(=O)NCc1ccco1)C2 | -9.336 |
| O=C(NCCNc1ncccn1)C1CCN(C(=O)N2CCCC2)CC1 | 88.68 |
| CCCN1CCN(Cc2cccc(OC(C)C)c2)[C@H]2CS(=O)(=O)C[C@H]21 | -22.43 |
| Cn1cc(C(=O)CC2CCCN2C(=O)c2ccn3ccnc3c2)cn1 (stereo not given) | 8.483 |
| O=C(c1ccccc1)N1CC[C@H]2C[C@H](c3nnc(C4CC4)o3)O[C@@H]2C1 | 87.37 |
| Clc1ccc2nncc(N3CCCCC3)c2c1 | -7.543 |
| N[C@H]1CN(S(=O)(=O)c2cccnc2)C[C@@H]1C1CC1 | -0.9551 |
| N#Cc1cccc(CN2C[C@@H](F)[C@@H](OCc3nc4ccccc4[nH]3)C2)c1 | 3.783 |
| Cc1nn(C)c(Cl)c1C1CCCN1C(=O)c1ccncc1 (stereo not given) | 76.23 |
| CN(C)CCN(Cc1ccccc1)C(=O)C1=NNC(=O)CC1 | -7.83 |
| O=S(=O)(Cc1ccccc1)NCC1CCCN(Cc2cccs2)C1 (stereo not given) | -20.75 |
| CCOc1ccc(S(=O)(=O)NCCc2ccc(N(C)C)cc2)cc1F | 9.493 |
| COc1ccc(CN2CC(O)CN(C(=O)c3ccccc3)CC2=O)cc1 (stereo not given) | 119 |
| COC(=O)c1ccc2ccn(CC3CCNC3)c(=O)c2c1 (stereo not given) | -6.108 |
| CNS(=O)(=O)c1cccc(CNc2cc(C(F)(F)F)ccn2)c1 | -5.444 |
| CN1Cc2ccccc2CC2(CCN(Cc3nccn3C)CC2)C1=O | 94.48 |
| CC(C)N(C)S(=O)(=O)c1ccc2c(c1)CCN(C(=O)c1ccccn1)C2 | 85.52 |
| O=C(NC1CCCOc2cc(Cl)ccc21)c1ccc(=O)[nH]n1 (stereo not given) | 103.9 |
| CC1(C)OCC2(CO1)CN(C(=O)c1ccccc1Cl)C2 | 5.486 |
| COCc1cc(C[C@@H]2CC[C@H](O)[C@@H](CN(C)C)O2)no1 | 7.016 |
| CCOCCN1CCN(Cc2coc(-c3cccc(F)c3)n2)CC1 | 74.94 |
| CCS(=O)(=O)N1CCC2(CC1)CC[C@@]1(C(=O)NC)CN(C(C)=O)C[C@@H]21 | 0.6663 |
| CC(C)COC(C)C(=O)NCc1ccccc1 (stereo not given) | 129.5 |
| CNC(=O)[C@@H]1CC[C@@H]2[C@@H](CCN2C(=O)N(C)C)O1 | -10.15 |
| N#Cc1ccc(CN2C[C@@H](F)[C@@H](OCc3nc4cnccc4[nH]3)C2)cc1 | -2.578 |
| CC(=O)N1C[C@@H](c2ccsc2)[C@@H]2CN(Cc3ccccc3)CC[C@@H]21 | 3.604 |
| CCN(CC)S(=O)(=O)c1csc(C(=O)N2CCC(C(N)=O)CC2)c1 | 5.806 |

| SMILES | Percent Effect [%] |
| --- | --- |
| Cc1cccc(N2CCN(S(=O)(=O)CCN)CC2)c1 | -3.019 |
| Cc1occc1C(=O)N1CCC2(CCC(=O)N(CC(N)=O)C2)CC1 | 0.6674 |
| O=C(CC1CC1)NCc1cn2c(n1)CN(Cc1nccs1)CC2.O=C(O)C(F)(F)F | 17.65 |
| CC(C)c1noc(-c2cccc(OCC(N)=O)c2)n1 | 109.4 |
| CC(=O)NC(C)C(=O)N(Cc1ccc(C)c(C)c1)C1CC1 (stereo not given) | -3.122 |
| CCC(NC(=O)c1cc(CC(C)C)nn1C)c1cc(C)ccn1 (stereo not given) | 6.008 |
| CNC(=O)[C@@]12CCC3(CCN(S(C)(=O)=O)CC3)[C@@H]1CN(C(C)=O)C2 | 110.1 |
| O=C(Cc1cccs1)NC1CCN(c2cccc(F)c2)CC1 | -15.75 |
| CC(CC(=O)NS(=O)(=O)c1ccc2c(c1)OCCO2)c1ccc(F)cc1 (stereo not given) | -2.674 |
| Cc1noc(CCCC(=O)Nc2ncccc2Br)n1 | -19.61 |
| O=C(CCc1n[nH]c2c1CCCC2)N1C[C@@H]2CC[C@H](C1)N(CC1CC1)C2 | 3.665 |
| Cc1n[nH]c(C(=O)NCc2ccnc(OCC(F)(F)F)c2)c1Br | -11.41 |
| COc1ccc(N2CCC(NCc3csc(C(C)C)n3)CC2)cc1 | -0.6873 |
| COc1cc(C)nc(N2CCN(C(=O)c3ccc[nH]3)CC2)n1 | 4.964 |
| Cc1nn(C)c2nc(N(CCOc3ccccc3)CC3CCCO3)sc12 (stereo not given) | -19.55 |
| COCC1CN(Cc2ccccn2)Cc2cn(C)nc21.O=C(O)C(F)(F)F.O=C(O)C(F)(F)F.O=C(O)C(F)(F)F (stereo not given) | -7.522 |
| O=C(c1ccccc1)N1CC(C(=O)N2CCOCC2)C2(CCOCC2)C1 (stereo not given) | -41.49 |
| Cc1cccnc1CN1CCN(C(=O)c2cc(Cl)c[nH]c2=O)CC1 | -31.74 |
| CC(C)(C)OC(=O)N1CCC(NC2CCS(=O)(=O)C2)CC1 (stereo not given) | -18.26 |
| COc1cccc(Nc2nc(C3CCCNC3)c3ccccn23)c1.Cl (stereo not given) | 104.7 |
| Cc1ncc2c(n1)CCCC2NC(=O)c1ccccc1C(=O)O (stereo not given) | 116.6 |
| COCCN1C(=O)CCC12CCCN(Cc1nccs1)CC2.O=C(O)C(F)(F)F (stereo not given) | 12.79 |
| CC(=O)Nn1ccc2c(nnc3c(-c4ccc(F)cc4)cnn32)c1=O | 91.05 |
| Cc1cc(Br)c(O)c(C(=O)N2CCC(CN3CCCCCC3)CC2)c1 | 20 |
| CN1CCCCc2c1nc1c(c2N)CCCC1 | 88.26 |
| CS(=O)(=O)Cc1nc(CCc2ccccc2)nn1-c1ccccn1 | -12.46 |
| CC(C)OCc1nn(CC2CC2)c2c1CN(Cc1ccco1)CC2.O=C(O)C(F)(F)F | 3.908 |
